The values that follow come from PubChem BioAssay (EPA / NIEHS).

Test [1] is described as follows: TOX21_p53_BLA_p3_viability: Viability Assessment in the Tox21 HCT-116 p53 Agonism Beta-lactamase Assay, Phase 3 (AID 2283593).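 Further: cells exposed to compound for 16 h before reading.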 The gist of the method: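 HCT116 cells, 4000/well, dosed 5 h after plating by pin transfer (217-fold dilution from DMSO stock) and incubated 16 h at 37C, 5% CO2. Viability read as ATP luminescence with CellTiter-Glo after 30 min at room temperature.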

Test [2] is described as follows: TOX21_p53_BLA_p4_viability: Viability Assessment in the Tox21 HCT-116 p53 Agonism Beta-lactamase Assay, Phase 4 (AID 2283597).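 Further: hits lower the luminescence signal meaning cytotoxicity.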 The gist of the method:
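Cytotoxicity as reduced cellular ATP (CellTiter-Glo luminescence, 30 min room temperature), measured in the same wells following the CCF4 FRET p53 reading. Human HCT-116 cells received compounds in DMSO (217-fold dilution) for 16 h.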

The target of test [3] is Cellular tumor antigen p53 (Homo sapiens) (UniProt P04637). The test can be described thus: TOX21_p53_BLA_p5_ratio: Tox21 HCT-116 p53 Agonism Beta-lactamase Assay, Ratio, Phase 5 (AID 2283599). The gist of the method: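 HCT-116 p53-bla cells (4000/well) plated 5 h, dosed with compound (217-fold DMSO dilution) for 16 h at 37 C; CCF4-AM substrate 2 h at room temperature. Activity is the 460/530 nm emission ratio (405 nm excitation), fitted in gain-of-signal direction versus DMSO.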
Chain of Cellular tumor antigen p53 (Homo sapiens) (P04637 whole entry, looked up): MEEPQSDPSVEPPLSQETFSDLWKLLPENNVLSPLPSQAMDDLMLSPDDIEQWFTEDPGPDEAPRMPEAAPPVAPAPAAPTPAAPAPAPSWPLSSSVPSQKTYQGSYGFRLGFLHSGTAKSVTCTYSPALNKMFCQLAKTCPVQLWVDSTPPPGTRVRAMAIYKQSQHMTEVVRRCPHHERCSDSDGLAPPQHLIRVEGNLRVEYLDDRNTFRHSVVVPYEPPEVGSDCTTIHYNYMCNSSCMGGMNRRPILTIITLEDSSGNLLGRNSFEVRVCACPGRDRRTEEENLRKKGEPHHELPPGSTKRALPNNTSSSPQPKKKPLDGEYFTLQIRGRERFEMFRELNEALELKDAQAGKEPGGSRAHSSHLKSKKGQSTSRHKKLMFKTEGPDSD

Test [4] shares this target. Briefly: TOX21_p53_BLA_p3_ratio: Tox21 HCT-116 p53 Agonism Beta-lactamase Assay, Ratio, Phase 3 (AID 2283596). The gist of the method:
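Cells were seeded at 4000/well, rested 5 h at 37C, then dosed with DMSO compound solutions (217-fold dilution) for 16 h. CCF4-AM substrate was loaded for 2 h at room temperature, and the 460/530 nm emission ratio was fitted for gain of signal versus DMSO.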

The nature of test [5]: TOX21_p53_BLA_p5_viability: Viability Assessment in the Tox21 HCT-116 p53 Agonism Beta-lactamase Assay, Phase 5 (AID 2283600). The gist of the method:
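Viability came from CellTiter-Glo ATP luminescence, read after 30 min at room temperature. Before this, HCT-116 p53-bla cells (4000/well) had 16 hours of compound exposure at 37C, with DMSO stocks diluted 217-fold on transfer.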

In test [6] the target is Cellular tumor antigen p53 (Homo sapiens) (UniProt P04637). Briefly: TOX21_p53_BLA_p4_ratio: Tox21 HCT-116 p53 Agonism Beta-lactamase Assay, Ratio, Phase 4 (AID 2283601). The gist of the method: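 HCT-116 p53 beta-lactamase reporter cells (4000/well) preincubated 5 h, then compound (217-fold dilution of DMSO stock) for 16 h at 37C. CCF4-AM substrate added 2 h at room temperature; 460/530 nm emission ratio fitted upward versus DMSO.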

Another test deals with PGR (gene 5241) (UniProt P06401). Briefly: TOX21_PR_BLA_Followup_Antagonist_ratio: Tox21 HEK293 Progesterone Receptor (PR) Antagonism Beta-lactamase Follow-Up Assay, Ratio (AID 2283934).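 Further: PR-UAS-bla HEK293T cells stimulated with 1 nM R5020 agonist for 16 hr.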 The gist of the method:
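Readout is the blue/green (ch2/ch1) substrate cleavage ratio after 2 hours at room temperature, following 16 hr co-treatment of PR-bla HEK293T cells with compound and 1nM promegestone. Multiplexed CellTiter-Glo viability flags cytotoxicity; DMSO baseline.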

Test [7] is described as follows: TOX21_PR_BLA_Followup_Agonist_viability: Viability Assessment in the Tox21 HEK293 Progesterone Receptor (PR) Agonism Beta-lactamase Follow-Up Assay (AID 2283935).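 Further: signal loss means lower viability so actives are cytotoxic.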 An outline of the steps: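 Run multiplexed with the beta-lactamase FRET read, this endpoint measures ATP by CellTiter-Glo luminescence (30 min, room temperature). PR-UAS-bla HEK293T cells received compound 6 hr after plating and were then incubated 16 hr at 37C in 2% stripped serum.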

Test [8] in a line: TOX21_PR_BLA_Followup_Antagonist_viability: Viability Assessment in the Tox21 HEK293 Progesterone Receptor (PR) Antagonism Beta-lactamase Follow-Up Assay (AID 2283936).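 Further: cells exposed to compound with R5020 agonist for 16 h; hits lower the luminescence signal meaning cytotoxicity.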 The gist of the method:
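PR-UAS-bla HEK293T cells in medium with 2% charcoal-stripped FBS were treated with compounds plus R5020 for 16 hr at 37C. After the beta-lactamase read, CellTiter-Glo was added to the same wells and luminescence read after 30 min at room temperature.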

Test [9] can be described thus: TOX21_PR_LUC_Followup_Antagonist_viability: Viability Assessment in the Tox21 HEK293 Progesterone Receptor (PR) Antagonism Luciferase Follow-Up Assay (AID 2283940). An outline of the steps:
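Viability counter-readout: cellular ATP measured by luciferase luminescence after 16 h compound exposure at 37C of HEK293-PR-A-luc cells, which had been cultured in charcoal-stripped serum and seeded 5 h beforehand.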

The nature of test [10]: UKN5_HCS_SBAD2_cell_viability: Viability Assessment in the University of Konstanz (UKN) Leist Lab Neurite Outgrowth Assay in human iPSC-derived immature Dorsal Root Ganglia Neurons (UKN5) (AID 2284056; active means hit-call score of the fitted dose curve at least 0.9, where 1 is the maximum; inactive means score below 0.9). An outline of the steps: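 iPSC-derived immature peripheral neurons (SBAD2) seeded on Matrigel with CHIR99021, SU5402 and DAPT, dosed 1 h later for 24 h. Viability from Hoechst H-33342 and calcein-AM live staining, high-content imaging; bidirectional fit versus DMSO.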

Test [11] is described as follows: UKN5_HCS_SBAD2_neurite_outgrowth: University of Konstanz (UKN) Leist Lab Neurite Outgrowth Assay in human iPSC-derived immature Dorsal Root Ganglia Neurons (UKN5) (AID 2284070; active means hit-call score of the fitted dose curve at least 0.9, where 1 is the maximum; inactive means score below 0.9). The conditions noted are these: actives raise or lower the signal. The gist of the method:
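Neurite area from calcein-AM high-content images after 24 h exposure (staining included), with H-33342 for viability, fitted both directions against DMSO. Cells: thawed immature SBAD2 peripheral neurons, 100.000 cells/cm2, with CHIR99021, SU5402, DAPT; dosing 1 h after seeding.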

Test [12] can be described thus: UKN2_HCS_IMR90_neural_migration: University of Konstanz (UKN) Leist Lab Neural Crest Cell Migration Assay in human induced IMR90 Pluripotent Stem Cells (UKN2) (AID 2284204; active means hit-call score of the fitted dose curve at least 0.9, where 1 is the maximum; inactive means score below 0.9). The conditions noted are these: actives raise or lower the signal. An outline of the steps: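 Stopper-exclusion migration (cMINC), human iPSC-derived neural crest cells; N2-S + EGF/FGF; compound added 24 h post-stopper removal, 24 h exposure. Readout: calcein-AM/Hoechst 30 min, HCS fluorescence imaging; bidirectional fitting, DMSO baseline.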

The nature of test [13]: UKN4_HCS_LUHMES_neurite_outgrowth: University of Konstanz (UKN) Leist Lab Neurite Outgrowth Assay in human LUHMES cells (UKN4) (AID 2284206; active means hit-call score of the fitted dose curve at least 0.9, where 1 is the maximum; inactive means score below 0.9). The conditions noted are these: actives raise or lower the signal. An outline of the steps:
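After 24 h compound treatment beginning shortly after replating of 2-day-differentiated LUHMES cells, calcein-AM and H-33342 live staining allowed high-content imaging of neurite area and viability. Fitted bidirectionally against DMSO.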

The nature of test [14]: UKN4_HCS_LUHMES_cell_viability: Viability Assessment in the University of Konstanz (UKN) Leist Lab Neurite Outgrowth Assay in human LUHMES cells (UKN4) (AID 2284232; active means hit-call score of the fitted dose curve at least 0.9, where 1 is the maximum; inactive means score below 0.9). The gist of the method: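 Viability was read by high-content imaging of calcein-AM/H-33342-stained cells after 24 h toxicant exposure, staining included. Cells: human LUHMES on day 2 of dopaminergic differentiation, dosed shortly after attachment; DMSO baseline, bidirectional curve fitting.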

A short description of test [15]: UKN2_HCS_IMR90_cell_viability: Viability Assessment in the University of Konstanz (UKN) Leist Lab Neural Crest Cell Migration Assay in human induced IMR90 Pluripotent Stem Cells (UKN2) (AID 2284233; active means hit-call score of the fitted dose curve at least 0.9, where 1 is the maximum; inactive means score below 0.9;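 further: cells exposed to compound for 24 h after a 24 h migration phase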). An outline of the steps: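 Viability read as calcein-AM fluorescence by high-content imaging, Hoechst co-stain, 30 min. Human iPSC (IMR90) neural crest cells had migrated 24 h into stopper-defined gaps before 24 h chemical exposure. Fitted bidirectionally relative to DMSO.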

The structures appear in SMILES notation. Inconclusive results are not listed. Activity calls are given as the source filed them. How the source made its calls, unless noted: active means hit-call score of the fitted dose curve at least 0.9, where 1 is the maximum; inconclusive means response in the unintended direction; inactive means score below 0.9.

Chain of PGR (gene 5241) (P06401 whole entry, looked up): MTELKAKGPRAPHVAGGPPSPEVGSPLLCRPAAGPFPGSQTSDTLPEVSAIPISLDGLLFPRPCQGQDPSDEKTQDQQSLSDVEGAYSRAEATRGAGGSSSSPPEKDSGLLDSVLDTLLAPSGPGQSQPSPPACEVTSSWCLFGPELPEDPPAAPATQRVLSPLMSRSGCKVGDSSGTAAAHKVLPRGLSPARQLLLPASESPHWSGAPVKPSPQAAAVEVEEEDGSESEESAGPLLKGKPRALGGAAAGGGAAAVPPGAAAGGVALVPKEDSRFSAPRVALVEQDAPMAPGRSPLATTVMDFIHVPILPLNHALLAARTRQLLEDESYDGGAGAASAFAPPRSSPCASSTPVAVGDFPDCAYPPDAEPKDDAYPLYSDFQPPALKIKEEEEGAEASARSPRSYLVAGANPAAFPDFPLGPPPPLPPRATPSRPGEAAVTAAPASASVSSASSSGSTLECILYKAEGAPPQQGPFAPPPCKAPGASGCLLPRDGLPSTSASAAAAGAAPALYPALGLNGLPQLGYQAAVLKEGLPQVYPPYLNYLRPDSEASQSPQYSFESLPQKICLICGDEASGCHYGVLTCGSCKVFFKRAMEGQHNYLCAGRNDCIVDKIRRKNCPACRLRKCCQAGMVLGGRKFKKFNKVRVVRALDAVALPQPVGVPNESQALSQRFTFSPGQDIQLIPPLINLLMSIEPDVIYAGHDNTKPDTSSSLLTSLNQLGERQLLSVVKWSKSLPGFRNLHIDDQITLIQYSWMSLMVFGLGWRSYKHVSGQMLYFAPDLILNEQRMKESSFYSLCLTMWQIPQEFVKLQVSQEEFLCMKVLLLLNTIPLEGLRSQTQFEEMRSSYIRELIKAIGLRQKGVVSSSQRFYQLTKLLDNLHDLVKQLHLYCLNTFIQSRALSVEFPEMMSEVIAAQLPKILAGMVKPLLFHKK

As for `C1CS1`, the call in [1], in [2] and in test [3] was inactive.

As to `CCN(CC)C(=O)N[C@@H]1C=C2c3cccc4[nH]cc(c34)C[C@@H]2N(C)C1`, the result in test [4], in test [3] and in [5] was inactive.

As to `NC(=S)c1c(Cl)cccc1Cl`, the outcome in test [1], in test [2], in test [3] and in test [6] was inactive.

As for `Clc1ccc(C(Cl)(Cl)Cl)c(Cl)c1`, the result in [1], in test [4] and in [6] was inactive.

For `CCOC(=O)c1cncn1C(C)c1ccccc1` (stereo not given), the outcome in [4] was inactive.

Take `CCC1COC(Cn2cncn2)(c2ccc(Cl)cc2Cl)O1` (stereo not given): the call in test [1], in test [4], in [3], in test [7], in test [8] and in test [9] was inactive. Further, the AC50 with PGR (gene 5241) is 60.3 µM (active).

As for `CCC(C)Br` (stereo not given), the outcome in test [4], in test [2], in test [3], in test [5] and in test [6] was inactive.

Turning to `CC(C)c1c(CN(C)C(C)Cc2ccccc2)n(C)n(-c2ccccc2)c1=O` (stereo not given), the call in [1] and in [6] was inactive.

On to `CNC(C)Cc1ccc2c(c1)OCO2` (stereo not given), for which the outcome in [4], in test [2], in test [3], in test [10], in [11] and in test [12] was inactive. Further, the call in [13], in test [14] and in test [15] was inactive.

In the case of `CCCC[N+]1(C)[C@@H]2CC(OC(=O)[C@H](CO)c3ccccc3)C[C@H]1[C@@H]1O[C@@H]12` (stereo not given in full), the call in [1], in [3], in test [5] and in test [6] was inactive.

Regarding `CCCCCCC(=O)O[C@H]1CC[C@H]2[C@@H]3CC[C@H]4CC(=O)C=C(C)[C@]4(C)[C@H]3CC[C@]12C`, the concentration at half-maximal activity (AC50) in test [1] was 37 µM (active). For the same compound, the outcome in test [4], in test [3], in test [5] and in [6] was inactive.

Turning to `CC1CC(CC2CCC(N)C(C)C2)CCC1N` (stereo not given), the outcome in test [1], in test [2] and in [5] was inactive.

As to `CC(C)(C)C(=O)C(Cl)Cl`, the outcome in test [1], in test [4], in test [3] and in test [6] was inactive.

On to `O=c1[nH]cc(N(CCCl)CCCl)c(=O)[nH]1`, for which, in test [4], the AC50 is 23 µM (active). The result in test [2], in test [3] and in test [6] was inactive.

Regarding `N#CC(Cl)(Cl)Cl`, the result in test [1], in [4] and in test [5] was inactive.

On to `c1cc2c(c(NC3=NCCN3)c1)CCCC2`, for which the result in test [1], in test [4], in test [3], in [5] and in test [6] was inactive.

`C[C@@H]([C@H](O)c1ccccc1)N(C)C`: the result in test [4], in test [2], in test [3], in test [5] and in test [6] was inactive.

On to `CCCC(C)(COC(N)=O)COC(=O)NC1CC1` (stereo not given), for which the result in test [4], in [3], in test [5] and in test [6] was inactive.

As to `O=NN(CCO)CCO`, the result in test [4], in [2] and in test [6] was inactive.

As for `CCNCC(O)c1cccc(O)c1` (stereo not given), the result in [4], in test [3] and in test [5] was inactive.

In the case of `Nc1ccccc1-c1ccccc1`, the compound was classed as inactive in test [1], in test [2], in test [3] and in [6].

Regarding `CCCCCC[N+](=O)[O-]`, the compound was classed as inactive in [1], in test [2] and in [5].

On to `CCC1(C)CC(=O)NC(=O)C1`, for which the compound was classed as inactive in test [1] and in test [6].

For the compound `C=CCN1CC[C@]23CCCC[C@H]2[C@H]1Cc1ccc(O)cc13`, the result in [4], in test [2], in [5] and in test [6] was inactive.

For the compound `CC(C)=CCN1CC[C@]2(C)c3cc(O)ccc3C[C@H]1[C@H]2C`, the result in test [1], in test [2], in [3] and in [5] was inactive.

As to `[Cl-].[Cl-].[Sn+2]`, the result in test [1], in test [2] and in test [5] was inactive.

For `CCCCC1C(=O)NC(=O)N(C2CCCCC2)C1=O` (stereo not given), the call in [1], in test [2], in test [3], in test [5] and in test [6] was inactive.

In general, AC50 refers to the concentration giving half of the maximal activity seen.
